# The list is not random: actives were taken first. Their share in the collection is about 2.6%.
# pPAFAH inh = pPAFAH enzyme inhibitors, primary screen, biochemical, fluorescence polarization, human. Platelet-activating factor acetylhydrolase (Homo sapiens), Q13093. recombinant pPAFAH, FP-rhodamine probe fluorescence polarization. inhibition, % at 3.39 µM. 330,000 compounds, 1.5% hits. AID 463082, 2010;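 active = inhibition above the mean inhibition across the screen plus 3 SD, cut at about 25% in these data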;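 note: inhibitors block binding of the rhodamine activity-based probe so polarization drops; 0% = enzyme with DMSO and 100% = wells lacking pPAFAH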
# PKA-R2B activ = activators of PKA-R2B holoenzyme, primary screen, biochemical, fluorescence polarization, Cy5-IP20, human. 340,000 compounds, 0.079% hits. cAMP-dependent protein kinase catalytic subunit beta (Homo sapiens) + cAMP-dependent …. activation, % at 11.4 µM. PKA-R2B holoenzyme dissociation; R2B truncated from residue 108, S112A mutant; 0% DMSO only, 100% 113 µM cGMP;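 active = activation above a cutoff set at the mean over all compounds plus 3 SD, cut at about 18% in these data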;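 note: higher means more holoenzyme dissociation and a rise in polarization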
# PAFAH1B3 inh = PAFAH1B3 enzyme inhibitors, primary screen, biochemical, fluorescence polarization, human; AID 492972, 2010; recombinant PAFAH1B3, FP-rhodamine probe; 340,000 compounds, 0.28% hits; Platelet-activating factor acetylhydrolase IB subunit alpha1 (Homo sapiens), Q15102; inhibition, % at 3.39 µM;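 active = inhibition above the screen-wide average of all tested compounds plus 3 SD, cut at about 25% in these data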;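 note: 0% = enzyme with DMSO only and 100% = wells lacking PAFAH1B3 protein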
# Target sequence (Q15102 whole entry, looked up): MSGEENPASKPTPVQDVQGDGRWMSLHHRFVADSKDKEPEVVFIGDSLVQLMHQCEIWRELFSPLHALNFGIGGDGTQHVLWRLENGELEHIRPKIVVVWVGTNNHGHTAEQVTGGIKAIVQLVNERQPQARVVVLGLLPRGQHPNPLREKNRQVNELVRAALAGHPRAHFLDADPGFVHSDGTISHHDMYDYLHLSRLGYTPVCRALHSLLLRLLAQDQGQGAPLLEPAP
# PAFAH2 FP inh = PAFAH2 enzyme inhibitors, primary screen, biochemical, fluorescence polarization, human | Platelet-activating factor acetylhydrolase 2, cytoplasmic (Homo sapiens), Q99487 | recombinant PAFAH2, FP-rhodamine activity probe | inhibition, % at 3.39 µM | 340,000 compounds, 0.99% hits;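 active = inhibition above the mean over all tested compounds plus 3 SD, cut at about 30% in these data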;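 note: inhibitors block probe labeling of enzyme so polarization drops; 0% = enzyme with DMSO and 100% = wells lacking PAFAH2 protein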
# PKA-R1A act = activators of PKA-R1A holoenzyme, primary screen, biochemical, fluorescence polarization, Cy5-IP20, bovine R1A, mouse PKAc | PKA-R1A dissociation; scaled: DMSO 0%, 113 µM cGMP 100% | activation, % at 11.4 µM | 340,000 compounds, 0.083% hits | AID 504707, 2011;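 active = percent activation above the mean of all tested compounds plus 3 SD, cut at about 19% in these data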;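 note: higher means more PKAc released from R1A so a rise in polarization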
# PAFAH1B2 FP inh = PAFAH1B2 enzyme inhibitors, primary screen, biochemical, fluorescence polarization, human; recombinant PAFAH1B2, FP-rhodamine activity probe; inhibition, % at 3.39 µM; 340,000 compounds, 1.2% hits; Platelet-activating factor acetylhydrolase IB subunit alpha2 (Homo sapiens), P68402;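 active = inhibition above the mean of all tested compounds plus 3 SD, cut at about 24% in these data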;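 note: 0% = enzyme with DMSO and 100% = wells lacking PAFAH1B2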
# Target sequence (P68402 whole entry, looked up): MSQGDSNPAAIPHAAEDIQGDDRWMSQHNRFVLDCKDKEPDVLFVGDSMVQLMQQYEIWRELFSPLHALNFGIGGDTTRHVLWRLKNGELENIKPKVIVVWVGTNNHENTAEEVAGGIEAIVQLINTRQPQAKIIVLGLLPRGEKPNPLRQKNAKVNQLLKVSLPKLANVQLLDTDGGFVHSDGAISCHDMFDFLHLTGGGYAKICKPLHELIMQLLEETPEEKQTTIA
# R2B FP artifact = fluorescence polarization artefacts, biochemical, artefact control for PKA-R2B activator project; shares compounds with PKA-R2B activ; AID 504796, 2011; 270 compounds, 6% hits; activation, % at 11.4 µM; FP artifact counterscreen; in the data active = activation above about 20%;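 note: Cy5 labelled IP20 peptide probe with compound but no PKA protein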
# PKA-R2B confirm = activators of PKA-R2B holoenzyme, confirmation, biochemical, fluorescence polarization, human. activation, % at 11.4 µM. 270 compounds, 9% hits. PKA-R2B complex, activation. AID 504797, 2011. shares compounds with PKA-R2B activ; in the data active = activation above about 19%
# Starred values were filed as active, the others as inactive; . = no result given.
SMILES,pPAFAH inh,PKA-R2B activ,PAFAH1B3 inh,PAFAH2 FP inh,PKA-R1A act,PAFAH1B2 FP inh,R2B FP artifact,PKA-R2B confirm
O=C1OCCC1=COCCCCCCOC=C1CCOC1=O,.,3.4,.,.,-3.2,.,.,.
Cn1cnc(S(=O)(=O)Nc2cc(C(F)(F)F)ccc2N2CCOCC2)c1,2.7,19.9*,0.2,-1.0,-4.2,-2.5,0.7,-0.6
CCOc1ccc(NC(=O)CN2C(=O)NC3(CCCCCC3)C2=O)cc1,3.6,20.0*,11.5,5.9,-3.6,-3.0,-3.1,-2.8
COC(=O)N/N=C/c1cn(CCOc2ccccc2)c2ccccc12,8.3,20.0*,11.6,5.3,-0.7,4.5,1.9,-0.8
CCc1nc2ccccc2c(C(=O)OCC(=O)NCCCN2CCCC2=O)c1C,2.4,19.1*,-0.2,0.6,7.3,2.1,-0.1,-2.8
Cn1cccc1C(=O)OCC(=O)N1CCN(c2ccccc2)CC1,7.4,-2.8,4.0,-0.6,7.6,6.2,.,.
COc1cc(OC)cc(-c2c(-c3cccs3)c3cc(Br)ccc3n2C)c1,6.9,19.6*,3.7,3.7,3.9,2.1,4.6,1.4
COc1ccc(N2CCN(C(=O)c3ccc(OCc4c(C)noc4C)c(OC)c3)CC2)cc1,1.7,20.0*,7.5,5.8,1.3,4.6,3.2,1.8
CC(=O)Nc1ccc(-c2ccc3nnc(C)n3n2)cc1,0.8,-1.6,-0.4,-1.1,-4.7,5.4,.,.
CN(C)S(=O)(=O)c1cccc(-c2cn3ccccc3n2)c1,0.9,18.7*,1.6,-2.7,3.6,-2.1,5.1,4.2
COc1ccc(NS(=O)(=O)c2ccc(N3CCOCC3)c(N)c2)cc1,8.6,-10.3,3.8,9.3,-4.2,-2.7,.,.
CC(C)(C)C(=O)NCc1ccc(C(=O)CSc2nnc(-c3ccncc3)n2C2CC2)s1,.,-1.4,0.1,-4.4,9.1,-1.8,.,.
COc1ccc(CN2C(=O)CS/C2=N/N=C/c2cccs2)cc1,-12.4,-0.2,6.8,3.3,5.9,2.5,.,.
O=C(O)CC(Cc1ccc(Cl)cc1)C(=O)Nc1ccc([N+](=O)[O-])cc1 (configuration not stated),0.2,19.5*,-5.0,2.5,2.6,13.8,-3.8,-1.1
C#CCNC(=O)C1=C[C@@H](c2ccc3c(c2)OCO3)C[C@@H](OCc2ccc(CO)cc2)O1,3.4,21.2*,4.2,3.6,0.4,2.2,0.5,-1.9
CNC(=O)N(O)C1N(/N=C/c2c(F)cccc2Cl)C(=S)SC1(C)C (configuration not stated),-2.0,3.4,0.3,4.5,-6.3,0.1,.,.
COc1ccc(OC)c(S(=O)(=O)NCC(c2ccc3c(c2)OCO3)N2CCOCC2)c1 (configuration not stated),0.1,-12.1,-5.0,4.1,-2.8,-3.3,.,.
CCOc1ccccc1C(=O)NCC(=O)NNC(=O)c1csc(N2CCOCC2)n1,.,1.1,.,.,-6.2,.,.,.
COc1ccccc1N1CCN(C(=O)c2cc3cc(Cl)ccc3[nH]2)CC1,4.1,3.3,2.3,3.5,3.1,-1.5,.,.
Cc1cccc(Nc2ncnc(N)n2)c1,-1.1,20.5*,4.4,2.2,-1.1,2.5,6.4,4.5
CC(NC(=O)Cc1ccc(F)cc1)c1ccc(F)cc1 (configuration not stated),-4.2,19.4*,1.5,9.6,2.3,7.5,1.0,6.2
